Experiment [1] is described as follows: NCI Yeast Anticancer Drug Screen. Data for the rad50 strain (AID 155).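 Note: 0% = growth of vehicle-only cultures of the same strain.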 Particulars: S. cerevisiae rad50 strain growth inhibition, active compounds read high. A digest of the protocol:
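A DNA repair-deficient yeast mutant serves as the test organism; compound-induced growth inhibition is calculated against vehicle-treated cells.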

Experiment [2] in a line: NCI Yeast Anticancer Drug Screen. Data for the mec2-1 strain (AID 157). Particulars: S. cerevisiae mec2-1 strain, active compounds read high. A digest of the protocol:
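Compounds were applied to mec2-1 yeast cells. Their growth was then compared with that of vehicle-treated cultures to give growth inhibition.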

The nature of experiment [3]: NCI Yeast Anticancer Drug Screen. Data for the sgs1 mgt1 strain (AID 161).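 Note: 0% = growth of cultures given vehicle only.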 Particulars: S. cerevisiae sgs1 mgt1 strain, active compounds read high. Put shortly:
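Percent growth inhibition was derived by comparing compound-exposed mutant yeast with vehicle-exposed cultures. The strain carries alterations in DNA damage repair.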

Experiment [4] can be described thus: NCI Yeast Anticancer Drug Screen. Data for the cln2 rad14 strain (AID 165).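 Note: 0% = growth equal to vehicle treated cultures.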 Particulars: S. cerevisiae cln2 rad14 strain, active compounds read high. A digest of the protocol:
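Strain: cln2 rad14 yeast, altered in cell cycle control and DNA damage repair. Read-out: growth inhibition vs vehicle.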

The nature of experiment [5]: NCI Yeast Anticancer Drug Screen. Data for the bub3 strain (AID 167). Particulars: S. cerevisiae bub3 mutant strain, active compounds read high. Put shortly:
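Inhibition values come from growth of compound-treated mutant yeast normalised to vehicle-treated controls.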

A short description of experiment [6]: NCI Yeast Anticancer Drug Screen. Data for the mlh1 rad18 strain (AID 175). Particulars: S. cerevisiae mlh1 rad18 strain growth inhibition, active compounds read high. Put shortly: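 A repair-deficient yeast strain is exposed to test compound, and growth is scored relative to vehicle-treated controls.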
Where [7] appears, read: at 5.0 µM (retest, dose inferred, filed as 0.5).
Where [8] appears, read: at 50.0 µM (retest, dose inferred, filed as 5.0).

The panel holds about 79,000 compounds, 15% with a hit somewhere; the sample as a whole holds those more often. A number with no mark means an inactive call. Active and inactive are the calls of the source. Cut-off read from the data, not from the text of the source: active = growth inhibition above about 70%; inactive = the rest.

This passage reports growth inhibition results from PubChem BioAssay (NCI).

As to `O=S(=O)(NC1CCCCC1)c1ccc2c(c1)OCCOCCOCCOCCO2`, the growth inhibition in experiment [1] (setting [7]) is 7%; in experiment [1] (setting [8]) it was 22%; in experiment [1] (at 50.0 µM), 40.3%; in experiment [2] (setting [7]), 9%; in experiment [2] (setting [8]), 37%; in experiment [2] (at 50.0 µM), 23.8%. Besides, the growth inhibition in experiment [3] (setting [7]) was 0%; in experiment [3] (setting [8]) it was 63%; in experiment [3] (at 50.0 µM), 70.7% (active); in experiment [4] (setting [7]) it was -7%; in experiment [4] (setting [8]) it was 39%; in experiment [4] (at 50.0 µM), 36%. Besides, the growth inhibition in experiment [5] (setting [7]) is -24%; in experiment [5] (setting [8]), 53%; in experiment [5] (at 50.0 µM), 73.2% (active); in experiment [6] (setting [7]), 5%; in experiment [6] (setting [8]) it was 31%; in experiment [6] (at 50.0 µM), 65.5%.

For `COc1ccccc1N=Nc1c(N)nc(N)[nH]c1=O`, the growth inhibition in experiment [1] (setting [7]) was 4%; in experiment [1] (setting [8]), 14%; in experiment [1] (at 50.0 µM), 6.4%; in experiment [2] (setting [7]) it was -10%; in experiment [2] (setting [8]), 16%; in experiment [2] (at 50.0 µM), 1.05%. The growth inhibition was -17% in experiment [3] (setting [7]); 14% in experiment [3] (setting [8]); -2.05% in experiment [3] (at 50.0 µM); 0% in experiment [4] (setting [7]); -7% in experiment [4] (setting [8]); 11.6% in experiment [4] (at 50.0 µM). Besides, the growth inhibition in experiment [5] (setting [7]) is -2%; in experiment [5] (setting [8]), -2%; in experiment [5] (at 50.0 µM), 52.5%; in experiment [6] (setting [7]), 15%; in experiment [6] (setting [8]), 20%; in experiment [6] (at 50.0 µM) it was 9.8%.

For `O=C(O)CCC/C(=N\Nc1ccccc1)C(=O)O`, the growth inhibition was 5% in experiment [1] (setting [7]); 97% (active) in experiment [1] (setting [8]); 98.5% (active) in experiment [1] (at 50.0 µM); 2% in experiment [2] (setting [7]); 99% (active) in experiment [2] (setting [8]); 99.2% (active) in experiment [2] (at 50.0 µM). Moreover, the growth inhibition in experiment [3] (setting [7]) was 6%; in experiment [3] (setting [8]) it was 97% (active); in experiment [3] (at 50.0 µM), 98.7% (active); in experiment [4] (setting [7]) it was 0%; in experiment [4] (setting [8]), 99% (active); in experiment [4] (at 50.0 µM), 97.4% (active). Further, the growth inhibition was 1% in experiment [5] (setting [7]); 98% (active) in experiment [5] (setting [8]); 99% (active) in experiment [5] (at 50.0 µM); 7% in experiment [6] (setting [7]); 98% (active) in experiment [6] (setting [8]); 98.3% (active) in experiment [6] (at 50.0 µM).

With `CC[C@@H](C(=O)[C@@H](C)[C@@H](O)[C@H](C)CCc1ccc(C)c(O)c1C(=O)O)[C@H]1O[C@](CC)([C@H]2CC[C@](O)(CC)[C@H](C)O2)C[C@@H]1C`, the growth inhibition in experiment [1] (setting [7]) is 36%; in experiment [1] (setting [8]) it was 97% (active); in experiment [1] (at 50.0 µM), 89.7% (active); in experiment [2] (setting [7]), 48%; in experiment [2] (setting [8]), 98% (active); in experiment [2] (at 50.0 µM), 92% (active). For the same molecule, the growth inhibition was 38% in experiment [3] (setting [7]); 98% (active) in experiment [3] (setting [8]); 91% (active) in experiment [3] (at 50.0 µM); 71% (active) in experiment [4] (setting [7]); 99% (active) in experiment [4] (setting [8]); 87.8% (active) in experiment [4] (at 50.0 µM). For the same molecule, the growth inhibition was 65% in experiment [5] (setting [7]); 98% (active) in experiment [5] (setting [8]); 88.9% (active) in experiment [5] (at 50.0 µM); 35% in experiment [6] (setting [7]); 98% (active) in experiment [6] (setting [8]); 89.3% (active) in experiment [6] (at 50.0 µM).

As for `C[C@@]12C[C@@H](Br)[C@H](Br)C[C@]1(C)O2`, the growth inhibition in experiment [1] (setting [7]) was 0%; in experiment [1] (setting [8]), 16%; in experiment [1] (at 50.0 µM), 94.5% (active); in experiment [2] (setting [7]), -1%; in experiment [2] (setting [8]) it was 8%; in experiment [2] (at 50.0 µM), 98.7% (active). Moreover, the growth inhibition in experiment [3] (setting [7]) is 0%; in experiment [3] (setting [8]), 15%; in experiment [3] (at 50.0 µM), 98.1% (active); in experiment [4] (setting [7]), -2%; in experiment [4] (setting [8]), 2%; in experiment [4] (at 50.0 µM), 64.5%. For the same molecule, the growth inhibition in experiment [5] (setting [7]) was -6%; in experiment [5] (setting [8]), 0%; in experiment [5] (at 50.0 µM), 55%; in experiment [6] (setting [7]) it was -1%; in experiment [6] (setting [8]), 6%; in experiment [6] (at 50.0 µM), 93.2% (active).

For the molecule `NC(=S)c1cccc(C2Nc3ccccc3O2)c1` (configuration not stated), the growth inhibition in experiment [1] (setting [7]) is -1%; in experiment [1] (setting [8]) it was 24%; in experiment [1] (at 50.0 µM), 75.1% (active); in experiment [2] (setting [7]), 0%; in experiment [2] (setting [8]), 11%; in experiment [2] (at 50.0 µM), 44%. Further, the growth inhibition in experiment [3] (setting [7]) is 9%; in experiment [3] (setting [8]), 18%; in experiment [3] (at 50.0 µM) it was 39.1%; in experiment [4] (setting [7]), 0%; in experiment [4] (setting [8]), 30%; in experiment [4] (at 50.0 µM) it was 37.7%. Besides, the growth inhibition in experiment [5] (setting [7]) is 47%; in experiment [5] (setting [8]), 68%; in experiment [5] (at 50.0 µM), 81.7% (active); in experiment [6] (setting [7]) it was 37%; in experiment [6] (setting [8]) it was 61%; in experiment [6] (at 50.0 µM) it was 76.3% (active).

In the case of `CC1(C)OC2OC(/C=C/[N+](=O)[O-])C3OC(C)(C)OC3C2O1` (configuration not stated), the growth inhibition in experiment [1] (setting [7]) was 20%; in experiment [1] (setting [8]) it was 98% (active); in experiment [1] (at 50.0 µM), 8.25%; in experiment [2] (setting [7]), 3%; in experiment [2] (setting [8]), 98% (active); in experiment [2] (at 50.0 µM) it was 10.9%. For the same molecule, the growth inhibition in experiment [3] (setting [7]) was -17%; in experiment [3] (setting [8]), 97% (active); in experiment [3] (at 50.0 µM) it was 13.2%; in experiment [4] (setting [7]), 17%; in experiment [4] (setting [8]) it was 99% (active); in experiment [4] (at 50.0 µM), 5.45%. Moreover, the growth inhibition in experiment [5] (setting [7]) is -9%; in experiment [5] (setting [8]), 97% (active); in experiment [5] (at 50.0 µM), 4.75%; in experiment [6] (setting [7]) it was 17%; in experiment [6] (setting [8]), 97% (active); in experiment [6] (at 50.0 µM), 27.4%.

Regarding `Cc1ccccc1C(=O)c1ccc(O)c2ccccc12`, the growth inhibition is -6% in experiment [1] (setting [7]); 90% (active) in experiment [1] (setting [8]); 99.4% (active) in experiment [1] (at 50.0 µM); 4% in experiment [2] (setting [7]); 82% (active) in experiment [2] (setting [8]); 94.5% (active) in experiment [2] (at 50.0 µM). Also, the growth inhibition in experiment [3] (setting [7]) is 9%; in experiment [3] (setting [8]), 94% (active); in experiment [3] (at 50.0 µM) it was 64.3%; in experiment [4] (setting [7]), -10%; in experiment [4] (setting [8]) it was 65%; in experiment [4] (at 50.0 µM) it was 29.3%. The growth inhibition in experiment [5] (setting [7]) was 4%; in experiment [5] (setting [8]) it was 71% (active); in experiment [5] (at 50.0 µM) it was 55.2%; in experiment [6] (setting [7]), 32%; in experiment [6] (setting [8]) it was 94% (active); in experiment [6] (at 50.0 µM), 99.4% (active).

`C/C(=N/NC(=S)N1CCCC1)c1cccc(/C(C)=N\NC(=S)N2CCCC2)n1`: the growth inhibition is 11% in experiment [1] (setting [7]); 12% in experiment [1] (setting [8]); 15.2% in experiment [1] (at 50.0 µM); 13% in experiment [2] (setting [7]); 28% in experiment [2] (setting [8]); -14.9% in experiment [2] (at 50.0 µM). Besides, the growth inhibition in experiment [3] (setting [7]) is -17%; in experiment [3] (setting [8]), -4%; in experiment [3] (at 50.0 µM), -6.45%; in experiment [4] (setting [7]) it was 1%; in experiment [4] (setting [8]) it was -4%; in experiment [4] (at 50.0 µM), -3.15%. Besides, the growth inhibition in experiment [5] (setting [7]) was -3%; in experiment [5] (setting [8]), 5%; in experiment [5] (at 50.0 µM), -8.05%; in experiment [6] (setting [7]), 17%; in experiment [6] (setting [8]) it was 18%; in experiment [6] (at 50.0 µM), 1.65%.
